Source: PubChem BioAssay (Tox21)
“And” between values parts separate entries of the source, which are not always exact repeats. Identical values can stand only once. Results filed as inconclusive are left out. The source made the active and inactive calls. The call rests on the fitted dose curve.

test: qHTS assay for small molecules that induce genotoxicity in human embryonic kidney cells expressing luciferase-tagged ATAD5 - cell viability (AID 651634); conditions: HEK293T ATAD5-luc cells viability, CellTiter-Fluor, 15.5 h; series mostly up to 83.3 µM; activity, negative = cytotoxicity: at the top concentration; further: nearly all actives have a fitted effect of over 25% in size
From the text: National Center for Advancing Translational Sciences [NCATS]
NIH Chemical Genomics Center [NCGC]
U.S. Environmental Protection Agency [EPA]
National Institutes of Environmental Health Sciences [NIEHS]
National Toxicology Program [NTP]
U.S. Food and Drug Administration [FDA]
Enhanced Level of Genome Instability Gene 1 (ELG1; human ATAD5) protein levels increase in response to various types of DNA damage. Using a luciferase reporter-gene tagged with ElG1, a cell-based assay [developed by Kyungjae Myung, NHGRI, NIH] was used to measure the induction of ATAD5 in human embryonic kidney cells (HEK293T). So, increase in luciferase activity can be used to identify the compounds that cause genetic stress. In addition to genotoxicity, these cells were also used to test for cytotoxicity by measuring the protease activity within live cells.
Tox21 Assay Protocol Summary:
For cytotoxicity screening, 2,000 cells in 5 uL/well were dispensed into white, solid-bottom 1536-well plates using a Multidrop Combi (Thermo Scientific) dispenser. Following transfer of 23 nL compound or DMSO vehicle by a pin tool, the plates were incubated 15.5 hr at 37C and 5% CO2. 1 ul CellTiter-Fluor reagent (Promega, Madison, WI) was then added to each plate and following 30 min incubation at 37C, fluorescence intensity was quantified on a ViewLux CCD-based plate reader.
On the % scale 0 is the no-effect control and ±100 the full control effect; potency means the concentration at half of the fitted maximal effect.

Structure (SMILES) | activity, negative = cytotoxicity | Potency
CCCC(C)C(=O)OCC (stereo not given) | 11.7% (inactive) | –
C=CCCC(=O)O | 9.69% (inactive) | –
CCC(=O)OCc1ccccc1 | 7.88% (inactive) | –
CC(CC=O)CC(C)(C)C (stereo not given) | 14.1% (inactive) | –
CC(C)C1CCC(O)CC1 (stereo not given) | 6.94% (inactive) | –
C=C(C)C(=O)OCC1CCCO1 (stereo not given) | 3.92% (inactive) | –
NC(N)=NCCN1CCCCCCC1 | 15.1% [at 39.1 µM] (inactive) | –
C=COCC1CCC(COC=C)CC1 (stereo not given) | -4.85% (inactive) | –
[O-][n+]1cccc(CO)c1 | 7.06% (inactive) | –
CC(C)CC(C)(N)C#N (stereo not given) | 6.6% [at 95.3 µM] (inactive) | –
CC(C)(C)C(=O)Oc1ccc(S(=O)(=O)Nc2ccccc2C(=O)NCC(=O)O)cc1 | 6.68% (inactive) | –
O=C(CO)[C@@H](O)[C@H](O)[C@@H](O)CO | 17.2% (inactive) | –
CCCCOCCOC(=O)COc1cc(Cl)c(Cl)cc1Cl | 16.3% (inactive) | –
Clc1cc(Cl)cc(Cl)c1 | 15.7% (inactive) | –
O=C1CCCCCCCCCCCCCCO1 | 12.1% (inactive) | –
C=CN1CCCCCC1=O | 15.2% (inactive) | –
CCCC[N+](C)(CCCC)CCCC | 13.9% (inactive) | –
C[N+]1(C)[C@@H]2CC(OC(=O)[C@H](CO)c3ccccc3)C[C@H]1[C@@H]1O[C@@H]12 (stereo not given in full) | 8.74% (inactive) | –
CC1=CC(=O)[C@H]2C[C@@H]1C2(C)C | 10.3% (inactive) | –
CC(C)(CCC(=O)O)C(=O)O | 13.6% [at 95.3 µM] (inactive) | –

Structure (SMILES) | activity, negative = cytotoxicity | Potency
CN1CCN(c2cc3c(nn2)Oc2ccccc2N3C)CC1 | 17.6% (inactive) | –
NC(=O)N1c2ccccc2CC(=O)c2ccccc21 | 6.04% (inactive) | –
CCOC(=O)c1cnc2c(cnn2CC)c1NN=C(C)C | -10.7% (inactive) | –
O=S(=O)(O)c1cccc2c(S(=O)(=O)O)cccc12 | 8.06% (inactive) | –
CCC(C(=O)NC(=O)NC(C)=O)c1ccccc1 (stereo not given) | 22.7% (inactive) | –
CC1OC1C1CCC2(C)OC2C1 (stereo not given) | 18.3% (inactive) | –
CC(C(=O)O)c1cccc(Oc2ccccc2)c1 (stereo not given) | 13.9% [at 39.1 µM] (inactive) | –
CC1(C)OC[C@@H](COC(=O)CCc2ccc(OC[C@@H](O)CNCCNC(=O)N3CCOCC3)cc2)O1 | – | inactive
CO[C@@]1(NC(=O)C(C(=O)O)c2ccc(O)cc2)C(=O)N2C(C(=O)O)=C(CSc3nnnn3C)CO[C@@H]21 (stereo not given in full) | 9.62% [at 39.1 µM] (inactive) | –
COC(=O)Nc1ccc(Cl)c(Cl)c1 | 15% (inactive) | –
Cc1nc2ccc(CN(C)c3ccc(C(=O)N[C@@H](CCC(=O)O)C(=O)O)s3)cc2c(=O)[nH]1 | – | inactive
CCCCc1nc(Cl)c(CO)n1Cc1ccc(-c2ccccc2-c2nn[nH]n2)cc1 | -3.25% (inactive) | –
Cc1ccc(C(=O)Nc2ccc(S(=O)(=O)O)c3cc(S(=O)(=O)O)cc(S(=O)(=O)O)c23)cc1NC(=O)c1cccc(NC(=O)Nc2cccc(C(=O)Nc3cc(C(=O)Nc4ccc(S(=O)(=O)O)c5cc(S(=O)(=O)O)cc(S(=O)(=O)O)c45)ccc3C)c2)c1 | -13.1% (inactive) | –
CC(=O)N1C[C@H](O)C[C@H]1C(=O)O | 9.88% (inactive) | –
NC(=O)Cc1cccc2ccccc12 | 16.3% (inactive) | –
CC1CCC(CO)CC1 (stereo not given) | 4.35% [at 95.3 µM] (inactive) | –
CCCCCCCCCCCCCCCCCCO | 11.4% (inactive) | –
CC(=O)O[C@@]12CO[C@@H]1C[C@H](O)[C@@]1(C)C(=O)[C@H](O)C3=C(C)[C@@H](OC(=O)[C@H](O)[C@@H](NC(=O)OC(C)(C)C)c4ccccc4)C[C@@](O)([C@@H](OC(=O)c4ccccc4)[C@H]21)C3(C)C | – | 11.9 nM (active) and 8.4 nM (active)
CC(=O)OCC(=O)[C@@]1(O)[C@H](C)C[C@H]2[C@@H]3CCC4=CC(=O)C=C[C@]4(C)[C@@]3(F)[C@@H](O)C[C@@]21C | – | inactive
CN(C)[C@@H]1C(=O)C(C(=O)NCN2CCCC2)=C(O)[C@@]2(O)C(=O)C3=C(O)c4c(O)cccc4[C@@](C)(O)C3C[C@@H]12 (stereo not given in full) | – | inactive
